p53 reactivator: re-activators of mutant p53. H1299 p53-A138V BP100-luciferase reporter, luminescence, 24 h. Potency, µM (titrated, usually from 92.2 µM), for inactives: at the top dose activity change, positive = activation, hits mostly activators. 320,000 tested, 0.063% active; further: potency means the concentration at half of the fitted maximal effect; % of control where 0% means no effect; nearly all actives have a fitted effect of over 45% in size
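H1299 (p53-null), stable ts p53-A138V + BP100-Luc; 1000 cells/well, Opti-MEM/10% FBS; cpd 4 pt, 1:5; 24 h, 37 deg C, 5% CO2; detection reagent 10 min RT; luminescence.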
GLS inhibitor: glutaminase GLS (human) inhibition. 410,000 tested, 0.21% active. Potency, µM (titrated, usually from 45.5 µM), for inactives: at the top dose activity change, negative = inhibition, usual class: inhibitors. GLS enzymatic activity, qHTS titration; further: potency means the concentration at half of the fitted maximal effect; on the % scale 0 is the no-effect control and ±100 the full control effect
Target sequence (O94925 whole entry, looked up): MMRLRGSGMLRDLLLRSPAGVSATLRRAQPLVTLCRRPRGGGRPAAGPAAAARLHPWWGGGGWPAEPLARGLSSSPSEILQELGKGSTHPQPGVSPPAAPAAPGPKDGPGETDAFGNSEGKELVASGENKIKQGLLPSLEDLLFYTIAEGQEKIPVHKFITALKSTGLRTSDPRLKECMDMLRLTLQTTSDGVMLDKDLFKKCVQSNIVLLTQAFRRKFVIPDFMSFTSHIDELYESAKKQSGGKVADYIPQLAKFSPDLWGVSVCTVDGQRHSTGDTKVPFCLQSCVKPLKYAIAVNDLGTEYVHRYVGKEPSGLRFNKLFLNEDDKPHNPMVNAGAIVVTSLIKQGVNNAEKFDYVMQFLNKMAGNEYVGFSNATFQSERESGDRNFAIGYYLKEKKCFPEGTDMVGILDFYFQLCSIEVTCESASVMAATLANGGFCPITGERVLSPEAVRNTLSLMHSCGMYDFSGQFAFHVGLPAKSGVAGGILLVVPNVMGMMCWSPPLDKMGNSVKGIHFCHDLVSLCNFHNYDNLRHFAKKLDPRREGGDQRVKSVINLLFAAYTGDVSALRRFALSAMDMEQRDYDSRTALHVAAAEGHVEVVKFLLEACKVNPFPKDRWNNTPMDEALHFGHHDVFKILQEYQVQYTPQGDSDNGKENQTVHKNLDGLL
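Enzyme dispensed in phosphate buffer (45 mM, pH 8.2, 0.02% Tween-20), compounds pinned in, then 1 mM L-glutamine solution and the glutamate oxidase–HRP–Amplex Red mix added; fluorescence read immediately and again after 30 min at room temperature.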
BRCA1 expr up: BRCA1 expression activation | Potency, µM (doses to about 46.1 µM), without a hit: at the top dose activation, hits mostly activators | 380,000 tested, 1.1% active | MCF7-BRCA1-FFLuc reporter, luminescence, 48 h; response scale: scaled: vehicle 0%, 10 µM genistein 100%; further: potency means the concentration at half of the fitted maximal effect; nearly all actives have a fitted effect of over 80% in size
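Cells: MCF7-BRCA1-FFLuc, 2000/well. Exposure: 48 h, 37 °C, 5% CO2. Read: luminescence, 15 min post-substrate. Controls: genistein 10 microM (maximal activation), DMSO (neutral).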
TCR act: activators of T cell receptors. primary human leukocytes, anti-CD3, IL-2 HTRF, 48 h. Potency, µM (series often up to 9.22 µM), for the others: at the top dose activation of IL-2 secretion, actives largely listed as activators. 330,000 tested, under 10 active. AID 504894; further: % of control where 0% means no effect
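Primary human leukocytes were stimulated with a-CD3 beads plus compounds for 48 hr without co-stimulation; secreted IL-2 was quantified by HTRF using a-IL-2-K (europium cryptate) and a-IL-2-d2, excited at 320nm with acceptor emission read at 665nm.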
N370S GC mod: N370S glucocerebrosidase modulation, Gaucher chaperone candidate | N370S GC spleen homogenate, 4MU-glucoside fluorescence | P04062 | Potency, µM (top dose mostly 59.4 µM), inactives show at the top dose activity change, negative = inhibition, most hits filed as inhibitors | 330,000 tested, 0.092% active;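 further: potency means the concentration at half of the fitted maximal effect; 0% = full enzyme activity and -100% = no enzyme basal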
TSHR antag: human thyrotropin receptor antagonism. activity change, negative = inhibition, % at 11.5 µM. 330,000 tested, 0.2% active. TSHR-expressing cells, TSH-stimulated cAMP HTRF, 2 h; stronger effect = lower value. P16473;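 active means activity change below a set negative limit, meaning inhibition stronger than a set level, cut at about -70% in these data; inconclusive means activity change between two set negative limits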; further: on the % scale 0 is the no-effect control and ±100 the full control effect
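TSHR-expressing cells, 200/well, pre-treated with compound, then stimulated with EC80 TSH (4nM final) for 2 hours at 37 deg C. cAMP measured by competitive HTRF: anti-cAMP cryptate antibody in lysis buffer plus cAMP-d2, read after 30 minutes at room temperature.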
An asterisk follows results filed as active; ? = inconclusive; nt = not tested or not shown; [ ] = dose if it differs, or a comment. Hits are enriched below; roughly 1.4% of the tested compounds scored in any of these assays. Unless noted, the call rests on the fitted dose curve; in most records, active means well fitted curve in the direction sought with a large enough effect; inconclusive means small, poorly fitted or top-dose-only effect, or another doubt; inactive means no such curve, though single readings can be large; an effect the other way counts as inactive or inconclusive.

SMILES	p53 reactivator	GLS inhibitor	BRCA1 expr up	TCR act	N370S GC mod	TSHR antag
Cc1ccc(NC(=O)c2ccc(NC(=O)C3CCCC3)cc2)c(C)c1	nt	nt	28.1%	nt	nt	nt
CNc1ccc(/C=C\CCCO)cn1	nt	0.6%	10µM*	nt	nt	nt
CCN=c1scc(-c2ccco2)n1/N=C/c1ccc(OC)c(O)c1	nt	40.0%	6.31µM*	0.5%	-3.2%	nt
O=C(NNC(=O)c1ccc2c(c1)OCO2)NC12CC3CC(CC(C3)C1)C2	-10.3%	8.8%	9.6%	-0.9%[46.1 µM]	18.0%	-32.2
Cc1ccc(C(=O)Nc2ccc(S(=O)(=O)O)c3cc(S(=O)(=O)O)cc(S(=O)(=O)O)c23)cc1NC(=O)c1cccc(NC(=O)Nc2cccc(C(=O)Nc3cc(C(=O)Nc4ccc(S(=O)(=O)O)c5cc(S(=O)(=O)O)cc(S(=O)(=O)O)c45)ccc3C)c2)c1	nt	8.91µM*	0.0%	nt	?	-15.9
Cc1cc(C)nc(NC(=O)/C=C/c2ccccc2Cl)c1	?	8.7%	3.16µM*	2.8%[46.1 µM]	4.3%	-20.3
Clc1ccc(-c2cc(CSc3ccccc3)on2)cc1	?	-1.3%	3.55µM*	-5.8%	13.9%	6.2
O=[N+]([O-])c1ccc(C(=S)N2CCCC2)cc1	-0.7%	1.4%	-15.2%	-6.5%	4.5%	8.6
O=C(O)/C=C/c1ccc([N+](=O)[O-])o1	7.1%	11.2µM*	11.9%	2.7%	-11.1%	0.2
Cc1ccc(NC(=O)C2C3CC4OC(=O)C2C4C3)cc1Cl (stereo not drawn)	-0.1%	0.4%	-0.8%	1.4%	0.8%	10.2
Nc1nnc(-c2ccc(Cl)cc2Cl)s1	5.1%	-11.2%	10µM*	-2.7%	?	-6.0
CCC/C=N/Nc1nc2ccccc2s1	4.8%	?	56.8%	-3.9%	2.0%	4.2
Cc1ccc(NC(=O)Nc2ccc(Cl)cn2)cc1	9.1%	-9.4%	4.47µM*	-0.5%	25.7%	30.2
CCOC(=O)[C@H](CCc1ccccc1)NC(C)C(=O)N1CC2(CC1C(=O)O)SCCS2 (stereo partly drawn)	nt	-1.7%	nt	nt	nt	nt
CC(=O)NC(=S)Nc1sc2c(c1C(N)=O)CCC(C)C2 (stereo not drawn)	11.6%	-10.7%	4.47µM*	2.6%	-6.5%	-4.2
CC(C)(C)c1cc(=O)n2c(C#N)c(C#N)nc2[nH]1	-9.7%	-0.3%	-31.3%	-4.6%	-2.4%	-0.2
O=C(Cc1ccc(OCCC2CCCCC2)cc1)NO	nt	nt	2.6%	nt	nt	nt
Cc1ccc(C2CC(=O)c3cnc(NC(=O)c4ccco4)nc3C2)cc1 (stereo not drawn)	-0.7%	-3.0%	21.0%	1.2%	-2.6%	4.1
O=C(CCc1ccccc1)NCCSc1ccccc1	22.1%	1.3%	5.62µM*	2.5%	-1.2%	-4.7
CNC(=O)c1cc(-c2cccs2)on1	nt	nt	-33.5%	nt	nt	nt
Cc1cc(C)c2nc3sc(=Cc4ccc(-c5ccccc5C(=O)O)o4)c(=O)n3c2c1	nt	12.6µM*	16.4%	nt	nt	nt
CCCCCCCC1=Cc2ccccc2C(C(C(C)=O)C(=O)OC)N1C(=O)OC (stereo not drawn)	nt	nt	nt	nt	7.4%[12.8 µM]	nt
CCCCc1nc2c(c3c1C[C@H](C)OC3)CN(C(=O)NCCCC(=O)OCC)CC2	nt	nt	nt	nt	6.9%[12.8 µM]	nt
O=C(CSc1nc2ccccc2o1)Nc1ccc(N2CCOCC2)cc1	5.9%	17.7%	?	nt	-6.7%	0.5
O=C(NCCSc1ccccc1)c1ccccc1Cl	?	5.9%	2.82µM*	-5.5%[46.1 µM]	-0.6%	1.8
COc1cc(/C=c2\sc3n(c2=O)CCCN=3)ccc1O	?	16.3%	46.8%	-1.2%	-13.7%	0.9
COc1ccc(C(=O)O/N=C(\N)c2ccc(OC)c(OC)c2)c(OC)c1	?	-5.2%	46.0%	-4.1%	-3.3%	-5.2
COc1ccc(-n2c(SCC(=O)Nc3cccc(C)c3C)nc3c([nH]c4ccccc43)c2=O)cc1	nt	-8.7%	nt	nt	nt	nt
COC(=O)c1ccc(/C=C2\Oc3ccccc3NC2=O)cc1	6.1%	-8.0%	2.24µM*	-5.7%	-6.8%	-7.3

Screening data from PubChem BioAssay.
